A selection: hits, their analogues and other compounds. The true share with any hit is near 0.79%.
AddAB inh = less growth of phage-infected E. coli with AddAB | E. coli expressing H. pylori AddAB, absorbance growth | inhibition, % at 11.9 µM | actives 0.29% (n = 330,000) | AID 435030; in the data active = inhibition above about 12%;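 also: 0% = vehicle wells of infected cells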
E coli growth-1 = E. coli growth inhibition. AID 1053175. actives 0.21% (n = 330,000). Escherichia coli growth, OD600, 23 h; active compounds read low. OD600 absorbance (test concentration not listed);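 active = OD600 absorbance below the run mean of sample wells minus 3.6 SD, in any replicate, cut at about 0.56 in these data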
E coli growth-2 = reduces bacterial viability in AddAB counter-screen; E. coli V3065 growth, OD600 absorbance, 18 h; inhibition, % at 11.9 µM; actives 0.27% (n = 330,000);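 active = inhibition above the campaign's mean inhibition across all tested compounds plus 3 SD, cut at about 9.9% in these data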;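 also: uninfected addAB+ strain grown without phage in ampicillin broth; 0% = DMSO wells and 100% = ciprofloxacin 0.95 µg/ml wells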
phage Ecoli inh = E. coli growth loss with phage present. inhibition, % at 11.9 µM. AID 651602. actives 0.26% (n = 360,000). growth absorbance; in the data active = inhibition above about 11%
Tat transport = blocks Tat-dependent protein export in E. coli; E. coli MC4100 TorA-mCherry Tat export, fluorescence; inhibition, % at 10 µM; actives 0.036% (n = 340,000); AID 488895;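 active = mean replicate inhibition at least 50% and at least half of replicates individually reaching 50%; inconclusive = only one of the two criteria met; inactive = neither criterion met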;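 also: exported cargo escapes ClpAP degradation while cytoplasmic cargo is degraded and loses fluorescence; 0% = median of neutral control wells and 100% = median of NaSCN control wells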
AI-2 QS mod = modulates the Vibrio harveyi AI-2 quorum sensing system; Vibrio harveyi JMH597 AI-2 luminescence/OD600 ratio, 9 h; active compounds read low; strain lacks LuxN and CqsS sensors; 0 = neutral-control median; activity change, % at 7.5 µM; actives 0.4% (n = 300,000); AID 2094; in the data active = activity change below about -75%, passing the limit was not always enough; inconclusive = no clear call, values can overlap the other calls;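 also: luminescence divided by OD600 gain over 9 h not by final OD600 alone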
JMH597 growth rt = retest: inhibitors of Vibrio harveyi JMH597 growth | shares compounds with AI-2 QS mod | OD600 absorbance, 9 h; lacks LuxN and CqsS sensors | growth inhibition, % at 7.5 µM | actives 1% (n = 750) | AID 2726;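 active = every replicate shows growth inhibition above 50%; inconclusive = at least half, but not all, replicates pass that cutoff; inactive = fewer than half of replicates pass it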
BB721 const-QS lum = retest counter-screen: luminescence loss in constitutive-on quorum sensing strain BB721; shares compounds with AI-2 QS mod; Vibrio harveyi BB721 luminescence, 9 h; inhibition, % at 7.5 µM; actives 95% (n = 750);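 active = inhibition above about 80% in every replicate, not just on average, limit read from the data; inconclusive = at least half of replicates past the limit, but not all; inactive = fewer than half of replicates past the limit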
BB721 growth = retest: inhibitors of Vibrio harveyi BB721 growth | shares compounds with AI-2 QS mod | OD600 absorbance, 9 h | growth inhibition, % at 7.5 µM | actives 3% (n = 750) | AID 2728;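 active = every replicate shows growth inhibition above 50%; inconclusive = at least half but not all replicates above 50% inhibition; inactive = under half of replicates above 50% inhibition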
JMH597 AI-2 mod = Vibrio harveyi AI-2 signaling luminescence modulation – JMH597 strain, confirmation. inhibition, % at 7.5 µM. actives 97% (n = 750). Vibrio harveyi JMH597 AI-2 quorum sensing luminescence, 9 h; luxN and CqsS knockout, AI-2 only. shares compounds with AI-2 QS mod;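 active = every replicate shows more than 75% inhibition of signal versus neutral control wells; inconclusive = half to three quarters of replicates exceed 75% inhibition; inactive = fewer than half of replicates exceed 75% inhibition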
An asterisk follows results filed as active; ? = inconclusive; / = no result given.

SMILES	AddAB inh	E coli growth-1	E coli growth-2	phage Ecoli inh	Tat transport	AI-2 QS mod	JMH597 growth rt	BB721 const-QS lum	BB721 growth	JMH597 AI-2 mod
COc1ccc(C(C)=NNC(=O)c2nnn(-c3nonc3N)c2-c2ccccc2)cc1	/	0.72	/	/	/	/	/	/	/	/
O=S(=O)(N/N=C\C=C\c1ccccc1)c1ccc(Cl)cc1	1	/	0	0	-6	-94*	41	99*	27	100*
COc1cccc(C=NNC(=S)NCc2ccco2)c1OC	/	0.72	/	/	/	/	/	/	/	/
CCCN1CCC(=O)N(C(CO)CC(C)C)CC1 (configuration not stated)	/	0.69	/	/	/	/	/	/	/	/
O=C(NCc1ccc2c(c1)OCO2)c1ccc2c(c1)OCO2	0	0.69	-3	2	6	1	/	/	/	/
CCOC(=O)c1ccc(S(=O)(=O)Nc2ccc3cn[nH]c3c2)cc1	4	0.66	2	3	9	-90*	28	95*	28	97*
Cc1ccc(C(=O)NCCc2ccc(S(=O)(=O)N3CCCC3)cc2)cc1	-2	0.73	-1	5	3	-79*	20	93*	12	96*
CC1(c2ccccc2)NC(=O)N(CC(=O)Nc2cccc(C#N)c2)C1=O (configuration not stated)	0	0.73	-1	3	3	-95*	-21	97*	-3	98*
O=C(COc1ncnc2ccccc12)Nc1ccc(Cl)c([N+](=O)[O-])c1	7	0.67	2	2	-3	-97*	-21	100*	-10	100*
Cc1cccc(Oc2coc3cc(O)ccc3c2=O)c1	2	0.66	1	0	-9	-87*	26	98*	44	98*
O=C(O)Cn1cc(F)c(=O)[nH]c1=O	1	0.76	0	/	/	-34	/	/	/	/
Cc1ccc(NC(=O)CCc2ccc(C)o2)cc1	0	0.69	2	2	7	?	23	87*	2	92*
CN(Cc1ccccc1)C(=O)COC(=O)C1=NNC(=O)CC1	2	0.72	1	3	7	-1	/	/	/	/
CCOC(=O)C(=NNc1cccc(C(F)(F)F)c1)N(CCOC)CCOC	/	0.72	/	/	/	/	/	/	/	/
O=C(Cc1ccccc1)Nc1ccc(S(=O)(=O)N2CCCC2)cc1	/	0.68	/	1	1	-60	/	/	/	/
O=C(NNS(=O)(=O)c1ccc(Cl)cc1)c1ccc(S(=O)(=O)N2CCCCC2)cc1	6	0.68	-1	4	-5	-97*	10	100*	-17	100*
CC(C)c1nnc(NC(=O)CCN2C(=O)c3ccccc3C2=O)s1	2	0.7	1	2	-5	-83*	-9	95*	5	96*
N/C(=N\OC(=O)Cc1ccc(Cl)cc1)c1ccccn1	-1	/	0	1	5	-87*	2	91*	5	93*
Clc1ccccc1C=Nc1cc(-c2ccccc2)nn1-c1ccccc1	/	0.68	/	/	/	/	/	/	/	/
CC(C)(C)c1csc(NC(=O)Cn2cnc3ccccc3c2=O)n1	0	0.69	0	3	1	-95*	8	97*	-2	98*
CCOc1cc(C=NNS(=O)(=O)c2ccc(OC)cc2)ccc1OCCN1CCOCC1	/	0.67	/	/	/	/	/	/	/	/
Cc1ccc(C=NNC(=O)c2nn(C)cc2Cl)cc1	/	0.7	/	/	/	/	/	/	/	/
O=C(Cn1nnc(-c2ccccc2)n1)NNC(=O)c1ccccc1	0	0.68	-1	0	0	3	/	/	/	/
Fc1ccc(CN2CCCN(Cc3nc(-c4ccc5c(c4)OCO5)no3)CC2)cc1	3	0.66	0	4	-2	2	/	/	/	/
Cc1ccc(OCc2cc(C(=O)NCc3cn4ccccc4n3)no2)cc1C	4	0.64	2	4	2	7	/	/	/	/
SMILES	AddAB inh	E coli growth-1	E coli growth-2	phage Ecoli inh	Tat transport	AI-2 QS mod	JMH597 growth rt	BB721 const-QS lum	BB721 growth	JMH597 AI-2 mod
O=c1c2ccc(Cl)cc2nc(-c2ccc([N+](=O)[O-])cc2)n1O	2	/	-1	6	-6	23	/	/	/	/
NS(=O)(=O)c1ccc(N=Nc2ccc(O)c3ncccc23)cc1	6	0.7	4	1	-2	20	/	/	/	/
Cc1ccccc1C(=O)O/N=C(\N)Cc1cccs1	1	0.69	1	3	-9	-87*	-7	95*	-8	96*
CCOc1cc(C=NNC(N)=S)cc(Br)c1OCc1ccccc1C	/	0.76	/	/	/	/	/	/	/	/
Cc1cc(C)cc(NC(=O)COC(=O)c2n[nH]c3ccccc23)c1	2	0.7	3	0	3	-89*	-8	96*	-23	96*
O=C(/C=C/c1ccc(F)cc1)NCc1cccs1	1	0.65	-2	3	0	-90*	4	95*	12	96*
O=c1oc2ccccc2cc1NCc1ccccc1O	3	0.68	-2	4	-6	-94*	14	97*	15	98*
O=C(COc1ncnc2ccccc12)Nc1cccc([N+](=O)[O-])c1	-1	/	0	2	-2	-96*	-9	98*	-41	99*
O=S(=O)(N=C([O-])C[n+]1ccccc1)c1ccc(Cl)cc1	/	0.67	/	/	/	/	/	/	/	/
Cc1ccc(CSc2nnc(-c3ccco3)o2)cc1	1	/	-1	2	6	-82*	35	96*	6	98*
COCc1cc(=O)n2[nH]cc(-c3ccccc3)c2n1	3	0.63	0	-3	0	-6	/	/	/	/
COc1ccc(C/C(N)=N/OC(=O)c2cccs2)cc1	-2	0.69	0	3	-14	-84*	39	97*	22	98*
O=C(NCc1cccnc1)C(=O)c1c[nH]c2ccccc12	-1	0.69	2	3	-8	12	/	/	/	/
CC1(C)CC(=O)C=C(Nc2cc(-c3ccccc3)[nH]n2)C1	3	0.73	-2	3	-4	-79*	0	90*	-12	94*
COc1ccc(S(=O)(=O)Nc2ccc3c(c2)OCCO3)cc1Cl	0	0.68	3	1	1	24	/	/	/	/
Cc1ccc(OCc2cc(C(=O)N(C)Cc3cc(C4CC4)n[nH]3)no2)cc1C	1	0.67	1	3	8	-81*	25	85*	36	90*
CCn1cc(C(=O)OCC(=O)c2cc(C)n(-c3ccccc3)c2C)c(=O)c2ccc(C)nc21	0	0.64	0	0	0	-14	/	/	/	/
COc1ccc(CNC(=O)Nc2cccc(Cl)c2)cc1	/	0.7	/	/	2	-94*	0	97*	14	98*
COC(=O)c1ccc(-c2noc(CN3C[C@H]4CC[C@H]3C4)n2)cc1	6	0.7	2	2	-8	-84*	-9	94*	1	96*
